Assay results taken from PubChem BioAssay.
The source made the active and inactive calls.

Key:
[1] = tested on: Human papillomavirus type 1a protein E7 (residues 44-93); test: HPV1a E7 fragment binders on microarrays, primary screen, biochemical, small-molecule microarray, residues 44-93, 635 nm fluorescence (AID 1108); details: small-molecule microarray binding, fluorescence 635 nm; higher = more signal;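 also: E7 fragment applied at 1 µg/mL in TBST for 1 h at 4 C; score combines spot fluorescence with its signal to noise ratio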
[2] = modulators of HCV replicon luciferase signal, primary screen, HCV replication inhibitor project, Huh7 cells, luciferase reporter (AID 1109); details: 48 h, higher = more signal;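 also: huh7 hepatoma cells harbouring a luciferase neomycin HCV replicon reporter; luciferase luminescence as measure of HCV replicon replication; test concentration not given here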
[3] = biological target: Left-right determination factor 2 (Homo sapiens) (UniProt O00292); test: LEFTY2 binders on small-molecule microarrays, primary screen, biochemical, small-molecule microarray, 635 nm fluorescence scan (AID 1110); details: LEFTY2 binding, higher = more signal
Left-right determination factor 2 (Homo sapiens), sequence (O00292 whole entry, looked up): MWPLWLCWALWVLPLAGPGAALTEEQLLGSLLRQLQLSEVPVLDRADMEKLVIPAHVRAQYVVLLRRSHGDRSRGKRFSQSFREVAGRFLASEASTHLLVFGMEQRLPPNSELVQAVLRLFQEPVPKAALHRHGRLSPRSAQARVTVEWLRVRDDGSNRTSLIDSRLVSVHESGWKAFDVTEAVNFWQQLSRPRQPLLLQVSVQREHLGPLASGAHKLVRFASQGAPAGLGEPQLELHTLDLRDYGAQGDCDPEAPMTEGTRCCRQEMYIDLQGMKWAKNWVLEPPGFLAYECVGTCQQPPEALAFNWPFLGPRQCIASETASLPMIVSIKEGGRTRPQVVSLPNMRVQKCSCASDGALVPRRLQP

[4] = biological target: Calmodulin-1 (Homo sapiens) (UniProt P0DP23); test: CALM1 binders on microarrays, EGTA buffer, profiling panel, biochemical, small-molecule microarray, Cy5-labelled CALM1 (AID 1111); details: Cy5-CALM1 binding fluorescence, higher = more signal;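 also: labelled calmodulin applied in Tris saline Tween buffer holding calcium plus EGTA and DTT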
[5] = biological target: Calmodulin-1 (Homo sapiens) (UniProt P0DP23); test: calcium-bound CALM1 binders on microarrays, profiling panel, artefact control for SMM control-protein annotation, biochemical, small-molecule microarray, Cy5-labelled CALM1, plus calcium (AID 1112); details: Cy5-CALM1 binding fluorescence, higher = more signal;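 also: score merges spot fluorescence with signal to noise from triplicate slides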
[6] = small-molecule microarray binders of probe aWnt5a, primary screen, biochemical, biotinylated probe, 635/667 nm fluorescence (AID 1113); details: higher = more signal;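 also: score merges 667 nm fluorescence intensity with signal-to-noise per printed feature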
[7] = small-molecule microarray binders of probe aShh, primary screen, biochemical, biotinylated probe, 635/667 nm fluorescence (AID 1114); details: higher = more signal;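 also: probe is biotin-labelled aShh protein from a stem cell growth factor screen; measures binding of labelled protein to compounds printed on the slide; score merges feature fluorescence at 667 nm with signal-to-noise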
[8] = small-molecule microarray binders of probe aNog, primary screen, biochemical, biotinylated probe, 635/667 nm fluorescence (AID 1115); details: higher = more signal;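 also: probe is biotinylated aNog protein used at 0.15 µg/mL for 1 h at 4 C; z-score combines 667 nm fluorescence of each spot with its signal to noise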
[9] = biological target: Torsin-1A-interacting protein 1 (Homo sapiens) (UniProt Q5JTV8); test: LAP1 binders from COS7 cell lysate, primary screen, small-molecule microarray, 635/667 nm fluorescence (AID 1116); details: COS7-hLAP1 lysate binding, 635 nm fluorescence, higher = more signal
Torsin-1A-interacting protein 1 (Homo sapiens), sequence (Q5JTV8 whole entry, looked up): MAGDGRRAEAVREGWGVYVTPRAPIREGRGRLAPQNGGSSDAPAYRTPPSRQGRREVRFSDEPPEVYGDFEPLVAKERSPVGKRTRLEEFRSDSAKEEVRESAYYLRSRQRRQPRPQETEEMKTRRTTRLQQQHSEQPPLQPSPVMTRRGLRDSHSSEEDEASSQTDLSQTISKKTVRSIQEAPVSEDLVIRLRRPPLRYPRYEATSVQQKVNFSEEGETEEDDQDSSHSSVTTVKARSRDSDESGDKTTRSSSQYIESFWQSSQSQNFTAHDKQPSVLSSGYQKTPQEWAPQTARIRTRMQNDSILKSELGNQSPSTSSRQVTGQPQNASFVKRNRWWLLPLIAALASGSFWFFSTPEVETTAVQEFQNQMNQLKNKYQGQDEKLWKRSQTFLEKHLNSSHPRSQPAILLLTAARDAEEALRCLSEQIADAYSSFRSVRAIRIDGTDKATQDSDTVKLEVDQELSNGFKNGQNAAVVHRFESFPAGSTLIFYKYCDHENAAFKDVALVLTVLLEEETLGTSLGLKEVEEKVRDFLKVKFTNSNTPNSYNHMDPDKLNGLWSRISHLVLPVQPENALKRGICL

[10] = biological target: Alpha-bungarotoxin (Bungarus multicinctus) (UniProt P60615); test: alpha-bungarotoxin binders on microarray, profiling panel, artefact control for SMM control protein annotation, biochemical, small-molecule microarray, Alexa647 label, 635/667 nm fluorescence (AID 1117); details: alpha-BTX-A647 binding fluorescence, higher = more signal
Alpha-bungarotoxin (Bungarus multicinctus), sequence (P60615 whole entry, looked up): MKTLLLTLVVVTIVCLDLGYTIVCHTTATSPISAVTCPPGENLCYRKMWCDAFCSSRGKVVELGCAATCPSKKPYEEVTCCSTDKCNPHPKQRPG

Albumin (Bos taurus) = Albumin (Bos taurus) (UniProt P02769); test: bovine serum albumin binders on microarray, profiling panel, artefact control for SMM control protein annotation, biochemical, small-molecule microarray, Alexa647 label, 635/667 nm fluorescence (AID 1118); details: BSA-A647 binding, fluorescence 635 nm, higher = more signal;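 also: score merges 667 nm emission intensity and signal-to-noise per printed compound spot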
Albumin (Bos taurus), sequence (P02769 whole entry, looked up): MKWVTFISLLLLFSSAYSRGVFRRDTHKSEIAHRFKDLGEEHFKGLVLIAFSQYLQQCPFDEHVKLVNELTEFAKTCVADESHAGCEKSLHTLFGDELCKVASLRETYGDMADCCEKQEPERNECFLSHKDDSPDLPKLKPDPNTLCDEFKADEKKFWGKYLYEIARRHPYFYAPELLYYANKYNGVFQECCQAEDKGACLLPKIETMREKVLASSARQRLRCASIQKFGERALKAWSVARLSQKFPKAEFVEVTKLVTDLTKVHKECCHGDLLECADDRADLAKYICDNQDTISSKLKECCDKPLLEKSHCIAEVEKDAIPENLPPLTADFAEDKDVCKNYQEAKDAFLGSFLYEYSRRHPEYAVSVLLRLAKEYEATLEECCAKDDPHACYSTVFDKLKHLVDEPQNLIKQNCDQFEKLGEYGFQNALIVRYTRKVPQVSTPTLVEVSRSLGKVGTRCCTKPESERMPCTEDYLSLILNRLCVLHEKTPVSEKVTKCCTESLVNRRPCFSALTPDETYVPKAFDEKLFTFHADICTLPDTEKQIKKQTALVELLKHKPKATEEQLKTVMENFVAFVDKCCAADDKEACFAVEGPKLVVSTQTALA

[11] = small-molecule microarray binders of probe aXIP, primary screen, biochemical, NeuroSMM set, 635/667 nm fluorescence (AID 1119); details: higher = more signal, called active from +8 up or from −8 down;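 also: probe is the protein aXip251-270 applied at 1 µg/mL to compound-printed slides; binding of probe to printed compounds measured as 667 nm fluorescence plus signal to noise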
[12] = small-molecule binders of probe aNOTCH3, primary screen, biochemical, small-molecule microarray, 635/667 nm fluorescence (AID 1120); details: higher = more signal;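 also: probe is a biotin-tagged antibody raised against NOTCH3 rather than NOTCH3 protein; score merges spot fluorescence near 667 nm with spot signal to noise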
[13] = small-molecule binders of probe aNOTCH2, primary screen, biochemical, small-molecule microarray, 635/667 nm fluorescence (AID 1121); details: higher = more signal;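 also: score merges feature fluorescence read at 667 nm with its signal to noise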
[14] = biological target: Carbonic anhydrase 2 (Homo sapiens) (UniProt P00918); test: CAII small-molecule binders, profiling panel, biochemical, small-molecule microarray, Alexa647-labelled CAII (AID 1122); details: CAII-A647 binding fluorescence, higher = more signal
[15] = COS7 lysate on small-molecule microarray, probe aHis, 635 nm (AID 1123); details: COS7 cell lysate, fluorescence, higher = more signal;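 also: z-score combines 667nm fluorescence intensity with signal-to-noise per printed compound spot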
[16] = compound binding in COS7 lysate, probe aLAP1, primary screen, cell lysate, small-molecule microarray (AID 1124); details: probe aLAP1, fluorescence, higher = more signal;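 also: lysate comes from COS7 cells expressing LAP1 and is applied at 0.3 µg/mL; score merges spot fluorescence near 667 nm with signal-to-noise over triplicate slides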
Sam68 (KHDRBS1) = test: Sam68 small-molecule binders, primary screen, biochemical, small-molecule microarray, 635 nm fluorescence (AID 1125); details: small-molecule microarray binding, higher = more signal;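 also: score merges 667 nm channel intensity with signal to noise over triplicate slides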
[17] = tested on: Chordin-like protein 2 (CHRDL2); test: CHRDL2 small-molecule binders, primary screen, biochemical, small-molecule microarray, 635 nm fluorescence (AID 1126); details: small-molecule microarray binding, fluorescence 635 nm; higher = more signal;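 also: printed compound slides probed with Chrdl2 protein at 4 µg/mL for 1 h at 4 C; score merges 667 nm emission intensity with signal to noise over three replicate slides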
[18] = biological target: Concanavalin-A (Canavalia ensiformis) (UniProt P02866); test: ConA small-molecule binders, primary screen, artefact control for SMM control protein annotation, biochemical, small-molecule microarray, Alexa647 label, 635 nm (AID 1127); details: ConA-A647 binding fluorescence, higher = more signal;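 also: z combines 667 nm emission intensity with signal-to-noise across three replicate slides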
Concanavalin-A (Canavalia ensiformis), sequence (P02866 whole entry, looked up): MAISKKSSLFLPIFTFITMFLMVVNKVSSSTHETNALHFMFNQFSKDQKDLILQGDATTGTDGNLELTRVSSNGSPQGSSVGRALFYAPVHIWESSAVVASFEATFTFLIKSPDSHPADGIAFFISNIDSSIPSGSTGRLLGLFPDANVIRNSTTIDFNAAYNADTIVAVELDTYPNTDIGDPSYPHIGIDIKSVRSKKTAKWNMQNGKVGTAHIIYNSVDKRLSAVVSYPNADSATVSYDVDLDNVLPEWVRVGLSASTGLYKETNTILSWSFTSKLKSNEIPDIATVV

Structure (SMILES)	composite z-score [1]	z-score [2]	composite z-score [3]	composite z-score [4]	composite z-score [5]	composite z-score [6]	composite z-score [7]	composite z-score [8]	composite z-score [9]	composite z-score [10]	composite z-score (Albumin (Bos taurus))	composite Z-score [11]	composite z-score [12]	composite z-score [13]	composite z-score [14]	composite z-score [15]	composite z-score [16]	composite z-score (Sam68 (KHDRBS1))	composite z-score [17]	composite z-score [18]
CN(C)CCCC[C@@H]1NC(=O)[C@H]2C[C@@H](C(=O)NCc3ccc(F)cc3)[C@@H](c3ccc(O)cc3)N2C1=O	-0.247	0.206	1.15	-1.08	0.354	-0.0748	0.365	-0.273	1.03	2.5	-0.734	1.79 (inactive)	-0.136	-0.0423	0.757	2.25	0.0507	1.16	1.13	1.15
COc1ccc(NN2C(C(O)c3ccc(OC)cc3)C=CC3C(=O)N(C4CCCCC4)C(=O)C32)cc1 (stereo not given)	1.2	-1.02	0.318	0.566	-0.366	0.0357	0.191	0.571	0.53	1.08	0.828	0.297 (inactive)	0.124	-0.0037	0.405	1.1	0.0023	1.28	-0.138	0.872
CCCCC(=C=CC[C@@H](O)c1cccc(OCCO)c1)CCO	-0.333	-0.165	-0.125	-0.494	0.181	-0.18	0.0121	-0.405	0.297	2.16	0.319	-0.462 (inactive)	-0.119	-0.142	0.34	0.592	0.0297	0.158	-0.596	-0.0305
